Reference: PubChem BioAssay (NCI)
Several values for one entry are separate records, joined by “and”; a condition that tells them apart may be missing. Equal values may be shown once. Compounds without any hit were thinned out: in the full panel of roughly 79,000, 15% have a hit. Activity calls are given as the source filed them. No stated cut-off is given here; in the data, active means growth inhibition above about 70%; inactive means the rest.

Legend:
[1] = NCI Yeast Anticancer Drug Screen. Data for the rad50 strain (AID 155);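 further: 0% = growth of vehicle-only cultures of the same strain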; details: S. cerevisiae rad50 strain growth inhibition; at 50.0 µM; stronger effect = higher value
Procedure, shortened: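 Relative growth inhibition (compound vs vehicle) was measured in yeast with a defined repair-gene alteration.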

[2] = NCI Yeast Anticancer Drug Screen. Data for the mec2-1 strain (AID 157); details: S. cerevisiae mec2-1 strain, at 50.0 µM, stronger effect = higher value
Procedure, shortened: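 Strain: mec2-1 (DNA repair/cell cycle alteration). Compound exposure, then growth measured; inhibition expressed relative to vehicle.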

[3] = NCI Yeast Anticancer Drug Screen. Data for the sgs1 mgt1 strain (AID 161);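 further: 0% = growth of cultures given vehicle only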; details: S. cerevisiae sgs1 mgt1 strain, at 50.0 µM, stronger effect = higher value
Procedure, shortened: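 Genetically altered yeast, compound exposure, growth inhibition relative to vehicle.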

[4] = NCI Yeast Anticancer Drug Screen. Data for the cln2 rad14 strain (AID 165);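 further: 0% = growth equal to vehicle treated cultures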; details: S. cerevisiae cln2 rad14 strain, at 50.0 µM, stronger effect = higher value
Procedure, shortened: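 Compounds are applied to the cln2 rad14 yeast strain, and growth is then compared with that of vehicle-treated cultures to give inhibition.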

[5] = NCI Yeast Anticancer Drug Screen. Data for the bub3 strain (AID 167); details: S. cerevisiae bub3 mutant strain, at 50.0 µM, stronger effect = higher value
Procedure, shortened: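 Screening used yeast with an engineered genetic alteration affecting cell cycle control. Compound-exposed cultures were compared with vehicle cultures, and reduced growth was taken as inhibition.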

[6] = NCI Yeast Anticancer Drug Screen. Data for the mlh1 rad18 strain (AID 175); details: S. cerevisiae mlh1 rad18 strain growth inhibition; at 50.0 µM; stronger effect = higher value
Procedure, shortened: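 Read-out is yeast growth inhibition, calculated against vehicle-only controls. The compound was applied to a strain engineered with DNA damage repair alterations.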

Measured: growth inhibition

[N-]=[N+]=NC1(C(=O)O)CCCC1
inactive: [1] 0.95% | [2] -6.85% | [3] -15.4% | [4] -14.2% | [5] -5.75% | [6] -34.8%

CC1(C)C=C(NC(=O)N2CC2)C(C)(C)N1O
inactive: [1] 12.7% | [2] 11.3% | [3] -2% | [4] 9.75% | [5] 34.8% | [6] 1.45%

CCOP(=O)(OCC)/C(C#N)=C/c1ccc(C#N)cc1
inactive: [1] 30.6% | [2] 15.8% | [3] 10.8% | [4] 12.3% | [5] 14.7% | [6] 55.2%

COc1ccc(/C=C/c2cc(OC)c3c(c2)OCO3)cc1O
inactive: [1] 4.4% | [2] 5.45% | [3] -9.55% | [4] 0.9% | [5] 1.7% | [6] -7.75%

Cc1cc(-n2c(C)nc3ccccc3c2=O)on1
inactive: [1] -35.1% | [2] -15.7% | [3] -4.15% | [4] -47.5% | [5] 8.9% | [6] 3.75%

CCOC(=O)/C(=C\c1ccc(OC)cc1)[Se]c1ccccc1
inactive: [1] 50% | [2] -11% | [3] 39.5% | [4] 13.8% | [5] 44.6% | [6] 59.9%

CC(Cl)C(=O)OC(C)C(=O)O (centres undefined)
inactive: [1] 12.1% | [2] 17.1% | [3] 12.5% | [4] 8% | [5] -2.7% | [6] 3.4%

CC(C)CCC[C@@H](C)[C@H]1CC[C@H]2[C@@H]3CC=C4C[C@@H](OC(=O)F)CC[C@]4(C)[C@H]3CC[C@]12C
inactive: [1] 19.9% | [2] 20.6% | [3] 42.5% | [4] 35.9% | [5] 26.9% | [6] 33.7%

C(#CCN1CCCCCC1)CN1CCCCCC1
inactive: [1] 0.55% | [2] -9.8% | [3] 0.05% | [4] -8.85% | [5] -14.1% | [6] -2.7%

COc1ccccc1CC(C)NC(C)Cc1ccccc1OC (centres undefined)
inactive: [1] 2.25% | [2] -3.4% | [3] 8.05% | [4] -1.8% | [5] -1.4% | [6] 7.6%

O=P(Oc1ccccc1)(Oc1ccccc1)C(O)C(Cl)(Cl)Cl (centres undefined)
inactive: [1] 7.55% | [2] -2.55% | [3] -0.3% | [4] 6.5% | [5] 4% | [6] 5.45%

CC1=CC23C(COC(=O)C24CO4)C(C(=O)O)=CC3C1C (centres undefined) (tested in a mixture with another compound)
inactive: [1] 38% | [2] 29% | [3] 34.5% | [4] 33.4% | [5] 17.9% | [6] 30.4%

CCC(CO)N=Cc1ccccc1O.CCC(CO)N=Cc1ccccc1O.[Ni] (centres undefined)
inactive: [1] 40% | [2] 1.3% | [3] 31.9% | [4] -44.1% | [5] 8.7% | [6] 25.5%

C1CC[N-]CC1.CC(=N\O)/C(C)=N/O.CC(=N\O)/C(C)=N/O.[CH2-]Cl.[Co+2]
inactive: [1] 4.6% | [2] 14.8% | [3] 14.4% | [4] -31.6% | [5] 20.1% | [6] 27.9%

[Mg]=[Se]
inactive: [1] 16.6% | [2] 3.15% | [3] 14.4% | [4] -6.5% | [5] 6% | [6] 38.8%

O=c1[nH]c2ccc([As](=O)(O)O)cc2[nH]1
inactive: [1] -8.7% | [2] -1.1% | [3] -0.95% | [4] -5.2% | [5] 13.7% | [6] 8.55%

NC1(P(=O)(O)O)CCCCC1
inactive: [1] 2.5% | [2] -3% | [3] -22.4% | [4] -52% | [5] -31.6% | [6] -10.5%

CCOP(=O)(OCC)Oc1cc(C)c(SC)c(C)c1
inactive: [1] -6.45% | [2] -24.4% | [3] -0.6% | [4] 9.25% | [5] 19% | [6] -16.8%

C1N2CN3CN1CN(C2)C3.[Cu+2]
inactive: [1] -15.4% | [2] -9.85% | [3] -14.7% | [4] -8.5% | [5] -15% | [6] -6.9%

O=C(O)CCCNSc1ccccc1[N+](=O)[O-]
active: [1] 71.2% | [3] 73% | [6] 72%
inactive: [2] 44.5% | [4] 48.9% | [5] 68.4%

CCCCOP(=O)(OCCCC)Oc1cccc([N+](=O)[O-])c1
inactive: [1] 6.6% | [2] 46.1% | [3] 18.9% | [4] 28.2% | [5] 42.3% | [6] 14.5%

O=C([O-])Cc1ccccc1.O=[N+]([O-])O.[Co+3].[NH2-].[NH2-].[NH2-].[NH2-].[NH2-]
inactive: [1] 13.1% | [2] 12.5% | [3] 21.3% | [4] 11.9% | [5] 14.8% | [6] -5.9%

CNC(=O)Oc1ccc2c(C)cc(=O)oc2c1
inactive: [1] 21.1% | [2] 0.2% | [3] 4.55% | [4] -27% | [5] 17.2% | [6] 15.3%

CC1(C)N=C(N)N=C(N)N1c1ccc(CCc2cccc(Cl)c2S(=O)(=O)F)c(Cl)c1
active: [1] 99.5% | [2] 99.7% | [3] 99.7% | [4] 99.3% | [5] 99% | [6] 99.5%

CC1(c2ccccc2)CCC(=O)NC1=O (centres undefined)
inactive: [1] 7.2% | [2] 19.6% | [3] 14.6% | [4] 32.5% | [5] 7.85% | [6] 38.6%

CSCC(NP1(=O)SC(NN=C(C)C)=NC1(C)C)C(=O)O (centres undefined)
inactive: [1] 4.85% | [2] -3.7% | [3] -26.5% | [4] 20.3% | [5] 17.6% | [6] -3.45%

C/C=C(\C)C(=O)OC1CCN2CC=C(COC(=O)C(O)(C(C)O)C(C)(C)O)C12 (centres undefined)
inactive: [1] 12.3% | [2] 2.3% | [3] 2.5% | [4] 4.85% | [5] 6.25% | [6] -0.55%

CCCCOC(=O)c1ccccc1N
inactive: [1] -4.3% | [2] -15.5% | [3] -4.2% | [4] -1.85% | [5] 0.2% | [6] -3.6%

CSc1nsc(-c2ccccc2)[s+]1
inactive: [1] 13% | [2] -11.6% | [3] 2.95% | [4] -74.5% | [5] -9.2% | [6] 18%

O.O.[NH-]C1CCCCC1[NH-].[Pt+2] (centres undefined)
inactive: [1] 19.6% | [2] 33.6% | [3] 6.25% | [4] -5.95% | [5] 3.05% | [6] 44.2%

C1CCN2CC3CCCN4CCCC(C2C1)C34 (centres undefined)
inactive: [1] 5.5% and 7.1% | [2] -21.9% and -1.05% | [3] 7.3% and -16.1% | [4] -0.35% and -0.5% | [5] -11.9% and -6.6% | [6] -96.5% and -85.2%

[C-]#[O+].[C-]#[O+].[C-]#[O+].[Ni].c1ccc([PH+](CC[PH+](c2ccccc2)c2ccccc2)CC[PH+](c2ccccc2)c2ccccc2)cc1
inactive: [1] 43.9% | [2] 38.5% | [3] 46.7% | [4] 32.8% | [5] 42.6% | [6] 46.3%

CCCCSP(=S)(SCCCC)c1ccc(Cl)cc1
inactive: [1] 30.7% | [2] 9.4% | [3] 13.8% | [4] 17.6% | [5] 19% | [6] 14.2%

CCCCOS(C)(=O)=O
inactive: [1] 19.6% | [2] -13.8% | [3] 22.4% | [4] 5.8% | [5] 21.4% | [6] 29.4%

CN(C)CCc1ccc(O)cc1
inactive: [1] 3.9% and -2.85% | [2] 4.2% and 2.8% | [3] 10.1% and -3.15% | [4] 5.55% and -16.4% | [5] 2.85% and -2.9% | [6] -0.85% and 4.85%

FC(F)(F)c1ccc(Cl)c(NC2=NCCS2)c1
inactive: [1] 14.2% | [2] 24.8% | [3] 19.4% | [4] 11.2% | [5] 11% | [6] 20.2%

C=CC(=O)NCO
inactive: [1] -3.9% | [2] 15.2% | [3] -1.4% | [4] -20.4% | [5] 3.6% | [6] -12.3%

CC(=O)OC1CCC2(C)C(=CCC3C2CCC2(C)C(Oc4ccccc4)CCC32)C1 (centres undefined)
inactive: [1] -42.7% | [2] -28.4% | [3] -33.6% | [4] 3.55% | [5] -28.4% | [6] -46.1%

O=CC(O)C(O)C1[O][Sb][O]C1CO (centres undefined)
inactive: [1] 0.75% | [2] -1.7% | [3] -4.45% | [4] -53.9% | [5] -5.85% | [6] -8.85%
